ClpP mod: qHTS Assay for Activators of ClpP; purified B. subtilis ClpP, FRET peptide cleavage, 20 min; 340,000 tested, 1.9% active; AID 651965, 2013; ATP-dependent Clp protease proteolytic subunit (Bacillus subtilis (strain 168)), P80244; Potency, µM (series often up to 57.5 µM), for inactives: top-dose activity change, negative = active; active = well fitted falling curve with a large enough effect; inconclusive = small, poorly fitted or top-dose-only effect; inactive = no such curve, though single readings can be large or run the other way; also: potency is read from the fitted curve at half-maximal effect; the source files actives as falling curves though it sought activators and does not explain the sign; nearly all actives have a fitted effect of over 65% in size
Target sequence (P80244 whole entry, looked up): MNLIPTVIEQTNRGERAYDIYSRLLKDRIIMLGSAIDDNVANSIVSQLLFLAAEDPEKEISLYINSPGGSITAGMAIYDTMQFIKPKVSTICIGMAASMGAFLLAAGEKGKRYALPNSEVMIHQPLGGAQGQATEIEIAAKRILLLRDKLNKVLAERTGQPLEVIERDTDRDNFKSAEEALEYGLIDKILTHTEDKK
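FRET quenching reversal measured ClpP activation: 10 microg/mL B. subtilis ClpP at pH 8 with the FRET-FV decapeptide, read at 430 nm after 320 nm excitation. The 20-min minus 0-min signal was scaled between DMSO/no-enzyme wells and ADEP (5.8 microM final).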
IL1B secr inh: inhibitors of inflammasome signaling (IL-1 beta secretion). THP-1 LPS/ATP IL-1B secretion, AlphaLISA, 16 h; hits give low values. activity change, % at 57.5 µM. 360,000 tested, 4.7% active. AID 743279; in the data active = activity change below about -50%; inconclusive = mostly about -30% to -49%; also: % is scaled to controls: 0 for no effect and ±100 for the full control effect
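Secreted IL-1B measured by AlphaLISA bead assay after 16 h compound exposure of THP-1 cells; compounds (final up to 57.5 uM) added 1 h before LPS (250 ng/mL) and ATP (1.25 mM) stimulation; lower signal means less secretion.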
TDP1 cell noCPT: qHTS for Inhibitors of human tyrosyl-DNA phosphodiesterase 1 (TDP1): qHTS in cells in absence of CPT. DT40 Tdp1-/- hTDP1 cells, no CPT, ATP luminescence, 48 h. Potency, µM (top dose mostly 46.2 µM), for the others: top-dose activity change, negative = growth inhibition, usual class: inhibitors. 420,000 tested, 15% active; also: potency is read from the fitted curve at half-maximal effect; % is scaled to controls: 0 for no effect and ±100 for the full control effect; nearly all actives have a fitted effect of over 55% in size
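Stably hTDP1-transfected Tdp1-null chicken DT40 cells were treated with library compounds minus camptothecin and grown for at least 48 hr at 37 °C, after which cellular ATP was quantified by luminescence.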
DT40 TDP1 CPT: growth inhibition of DT40 Tdp1-/-;hTDP1 cells with camptothecin (screen for TDP1 inhibitors) | chicken DT40 Tdp1-/-;hTDP1 cells + 20 nM CPT, ATP luminescence, 48 h | Potency, µM (series often up to 46.2 µM), inactives show top-dose activity change, negative = growth inhibition, usual class: inhibitors | 420,000 tested, 12% active | AID 686979; also: potency is read from the fitted curve at half-maximal effect; % is scaled to controls: 0 for no effect and ±100 for the full control effect; nearly all actives have a fitted effect of over 55% in size
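Chicken DT40 Tdp1-/- cells complemented with human TDP1, 400 cells/well, exposed to compounds plus 20 nM camptothecin for at least 48 h at 37 C; viability read as ATP content by CellTiter-Glo luminescence.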
DRD3 antagonist: blocks the human D3 dopamine receptor; P35462; D3R cells, DiscoveRx beta-arrestin luminescence, antagonist mode; hits give low values; max response, negative = inhibition, %; 360,000 tested, 2.5% active; in the data active = max response below about -50%; inconclusive = no clear call, values can overlap the other calls; also: % is scaled to controls: 0 for no effect and ±100 for the full control effect
Target sequence (P35462 whole entry, looked up): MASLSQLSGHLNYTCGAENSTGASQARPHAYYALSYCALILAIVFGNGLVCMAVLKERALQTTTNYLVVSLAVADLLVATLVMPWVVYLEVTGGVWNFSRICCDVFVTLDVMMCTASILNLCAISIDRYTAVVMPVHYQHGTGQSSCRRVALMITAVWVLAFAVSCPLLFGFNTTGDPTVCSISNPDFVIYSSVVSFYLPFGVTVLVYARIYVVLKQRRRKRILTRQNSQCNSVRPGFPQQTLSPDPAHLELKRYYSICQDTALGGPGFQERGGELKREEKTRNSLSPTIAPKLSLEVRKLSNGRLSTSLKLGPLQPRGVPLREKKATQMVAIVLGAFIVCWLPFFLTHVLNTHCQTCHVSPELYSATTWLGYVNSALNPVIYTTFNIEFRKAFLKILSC
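Cells expressing the human receptor were seeded at 1500 cells/well, incubated overnight at 37 degrees C in 5% CO2, then exposed to library compounds with dopamine controls for 90 minutes at 37 degrees C before luminescent detection.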
D3 ag: D3 dopamine receptor (human) agonism; D3R DiscoveRx beta-arrestin cells, luminescence, 90 min; AID 652048; P35462; 410,000 tested, 0.58% active; max activation, %; in the data active = max activation above about 30%; also: 0% is about no effect
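Agonist mode: compounds and dopamine controls were applied to plated cells for 90 min at 37 degrees C after an overnight attachment at 1500 cells/well. Luminescent read-out followed 30 - 60 minutes at room temperature with DiscoveRx detection reagent.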
* marks the source's active call; other numbers are inactive results; ? = inconclusive; / = no result shown; [ ] = another dose, or the depositor's remark. Compounds with a hit are over-represented: about 21% of the library has one in this group of screens. Unless noted, calls follow the shape of the dose curve; as a rule, active = well fitted inhibition curve with a large enough effect; inconclusive = small, poorly fitted or top-dose-only effect; inactive = flat fitted curve, though single readings scatter.

SMILES	ClpP mod	IL1B secr inh	TDP1 cell noCPT	DT40 TDP1 CPT	DRD3 antagonist	D3 ag
COc1cc2ncnc(NCc3ccco3)c2cc1OC	-8%	-11	?	18µM*	3	2
Cc1cccc2sc(N(Cc3cccnc3)C(=O)c3cccs3)nc12	-2%	/	-16%	-7%	/	-8
CCCN(CC(=O)Nc1ccccc1C)C(=O)CCCOc1ccc(Br)cc1	0%	4	18µM*	?	-4	0
OCC1(Cc2cccc(Cl)c2)CCCN(Cc2cnn(-c3ccccc3)c2)C1 (centres undefined)	1%	-19	13µM*	?	-62*	-18
C[C@H](CO)N1C[C@H](C)[C@H](CN(C)C(=O)c2ccccc2)OCc2cnnn2CCCC1=O	-1%	6	8%	-27%	11	1
Cn1c2ccc(F)cc2c2ncn(CCCN(CCO)CCO)c(=O)c21	28µM*	4	-14%	-5%	-17	-4
CCCCCN(C(=O)CCC(=O)OCc1cccc(F)c1)c1c(N)n(CCCC)c(=O)[nH]c1=O	-3%	-15	-2%	2%	2	7
COc1ccc(-c2nc(CSCC(=O)NCc3ccccc3Cl)c(C)o2)cc1OC	20µM*	/	?	?	/	0
CC(C)c1ccc(C2c3[nH]c4ccccc4c3C[C@H]3C(=O)N(c4ccccc4C(=O)N4CCC[C@H]4C(=O)O)C(=O)N23)cc1 (some centres undefined)	-1%	12	3%	10%	13	-18
CCOC(=O)c1[nH]c2ccccc2c1NC(=O)c1cc(OC)c(OC)c(OC)c1	0%	0	?	-13%	-10	14
COCCCNC(=S)N(Cc1cccnc1)Cc1ccc(OC)c(OC)c1	1%	-9	-11%	-8%	-15	-9
Cn1c(/C=C/c2ccc(Cl)cc2Cl)c([N+](=O)[O-])c(=O)n(C)c1=O	0%	-4	5.2µM*	8.2µM*	?	-7
COc1ccc(CC(=O)NCc2ccccc2F)cc1S(=O)(=O)N1CCOCC1	-1%	-10	-4%	6%	11	9
O=C(NCc1ccccc1F)c1ccc(CN2CC(=O)N3CCCCC3C2=O)cc1 (centres undefined)	2%	/	-6%	-7%	/	-9
N#Cc1c(-c2ccccc2Cl)noc1/C=C/Nc1ccc(C(=O)O)cc1	-15%	-26	14%	-10%	-5	2
CSc1ccccc1OCc1cc(C(=O)NCC(C)Oc2cccnc2)no1 (centres undefined)	0%	-17	16µM*	?	0	-11
Cc1ccc(/C=N\NC(=O)C2CN(S(=O)(=O)c3ccccc3)CCN2S(=O)(=O)c2ccccc2)cc1 (centres undefined)	-1%	-5	18µM*	?	-4	10
COc1ccc(CN2CCCC(n3cc(C(=O)N4CCCCC4)nn3)C2)c(OC)c1C (centres undefined)	/	/	-18%	11%[9.04 µM]	/	/
Cc1ccc(S(=O)(=O)N(C)C[C@H]2Oc3ncc(-c4ccccc4)cc3C(=O)N([C@@H](C)CO)C[C@@H]2C)cc1	-2%	-28	13µM*	?	13	-2
CC(C)CN(C(=O)C1CCCO1)C1CCS(=O)(=O)C1 (centres undefined)	/	0	-9%	-6%	-18	-3
CC1(CCc2ccccc2)NC(=O)N(CC(=O)Nc2ccccc2)C1=O (centres undefined)	/	-12	-14%	?	-17	4
CCOc1ccccc1N1CCN(C(=O)Cc2ccc(S(=O)(=O)N3CCOCC3)s2)CC1	-2%	-11	21µM*	?	-7	1
CC(C)=CCN1CCNC(=O)C1CC(=O)NCc1nc(C)c(C)s1 (centres undefined)	/	-3	-21%	9%	-15	7
Cc1ccc(S(=O)(=O)N2CCOCC2)cc1NC(=O)c1cc2c(s1)CCC2	-2%	?	16µM*	?	15	0
Cc1cc(-c2c(C)[nH]n(-c3ccccc3)c2=O)n[nH]1	/	-2	4.1µM*	2.9µM*	?	-17
SMILES	ClpP mod	IL1B secr inh	TDP1 cell noCPT	DT40 TDP1 CPT	DRD3 antagonist	D3 ag
O=C(c1ccccc1)c1coc2ccc(O)c(Cl)c12	-3%	-12	-9%	-24%	-52*	-2
CCc1ccc2c(c1)[C@H]1OCC[C@H]1[C@@H](c1cccs1)N2	-2%	23	7.3µM*	13µM*	7	-5
CCOCc1cc(CN2CCC(CCC(=O)NC3CC3)CC2)ccc1OC	-4%	3	14%	13%	5	-3
O=C(NCCNCCO)C1(C(F)(F)F)C/C(=C\CCO)CCCO1 (centres undefined)	-1%	21	2%	7%	33	4
Cc1ccc(C)c(N2CCN(C(=O)CS(=O)(=O)c3cccc4nsnc34)CC2)c1	-6%	/	?	?	/	4
COc1ccc(Nc2nc(N)nc(CSC(=S)N3CCCCC3C)n2)cc1 (centres undefined)	/	-62*	18µM*	?	-10	-2
O=C1OC[C@@H]2CCCN2C(=O)[C@@H](CC(=O)N(CCO)Cc2ccccc2)C/C=C\C[C@@H]1Cc1ccc(F)cc1	3%	?	?	23µM*	-18	-9
NC(=O)[C@@H]1CSSCCC(=O)N[C@@H](CCCCN=C(N)N)C(=O)NCC(=O)N[C@@H](CC(=O)O)C(=O)N[C@@H](Cc2c[nH]c3ccccc23)C(=O)N2CCC[C@H]2C(=O)N1	/	/	?	?	/	1
COc1cccc(OC)c1OCCCCN1CCCCC1	-1%	0	7%	-7%	-14	-17
CCCCc1ccc(NS(=O)(=O)c2cc3c4c(c2)CC(=O)N4CCC3)cc1	0%	/	12µM*	15µM*	/	-4
Cc1cc(C(=O)CSc2nc3ccccc3o2)c(C)n1CC1CCCO1 (centres undefined)	28µM*	6	18µM*	9.2µM*	33	-3
COc1ccc(CNC(=O)CCc2c(C)nn(-c3ccc(N4CCCC4)nn3)c2C)c(OC)c1	-5%	/	-12%	0%	/	1
CCCCOC(=O)c1ccc(NC(=O)Nc2ccc(OC)c(OC)c2)cc1	-3%	-13	?	?	-14	2
O=c1[nH][nH]cc1C=Nc1ccc(Cl)cc1Cl	-1%	30	20%	-2%	2	-6
COc1ccc(CNC(=O)Cn2ccc3cc(S(=O)(=O)N4CCCCC4)ccc32)cc1OC	-3%	/	?	?	/	4

Bioassay records as filed in PubChem BioAssay.
